Rows were chosen to be rich in hits. Some 18% of all compounds tested hit in one or more screens of this group.
TDP1 block: TDP1 (human) enzyme inhibition | Q9NUW8 | recombinant TDP1, AlphaScreen DNA substrate cleavage | Potency, µM (doses to about 130 µM), hits mostly inhibitors | actives 0.28% (n = 350,000) | AID 485290; note: nearly all actives have a fitted effect of over 40% in size
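AlphaScreen read-out: signal falls as enzyme removes the 3' tyrosine-FITC from a 5'-biotinylated DNA oligo (15 nM, 5 min, RT). Enzyme was E. coli-made recombinant Tdp1 at 1 nM, exposed to compound for 15 min beforehand; beads 10 ug/ml, 10 min.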
PLK1 PBD inh: inhibitors of human PLK1 polo-box domain binding | P53350 | Plk1 PBD binding of FITC phosphopeptide, fluorescence polarization | Potency, µM, actives largely listed as inhibitors | actives 2.8% (n = 360,000) | AID 720504; note: series mostly up to about 57 µM; nearly all actives have a fitted effect of over 65% in size
DT40 TDP1 no CPT: qHTS for Inhibitors of human tyrosyl-DNA phosphodiesterase 1 (TDP1): qHTS in cells in absence of CPT; DT40 Tdp1-/- hTDP1 cells, no CPT, ATP luminescence, 48 h; Potency, µM (series often up to 46.2 µM), actives largely listed as inhibitors; actives 15% (n = 420,000); note: nearly all actives have a fitted effect of over 55% in size
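Readout: luminescence from CellTiter-Glo after 30 min in the dark at RT. Cells: DT40 Tdp1-/- with stable hTDP1, 400/well. Exposure: compounds alone, ≥48 hr, 37 °C.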
VDR inh: vitamin D3 receptor (human) inhibition; actives 0.93% (n = 400,000); VDR-SRC2-3 peptide fluorescence polarization, 2 h; Potency, µM, actives largely listed as inhibitors
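Reagent solutions, kept cold and dark, are dispensed first; compounds are then pinned in at 23 nl, plates briefly spun, and incubated 2 h at ambient temperature. Inhibition of VDR–SRC2-3 peptide binding is read by fluorescence polarization.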
TDP1 cell CPT: DT40-hTDP1 cell growth loss with CPT. chicken DT40 Tdp1-/-;hTDP1 cells + 20 nM CPT, ATP luminescence, 48 h. Potency, µM (series often up to 46.2 µM), hits mostly inhibitors. actives 12% (n = 420,000); note: nearly all actives have a fitted effect of over 55% in size
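Chicken DT40 Tdp1-/- cells complemented with human TDP1, 400 cells/well, exposed to compounds plus 20 nM camptothecin for at least 48 h at 37 C; viability read as ATP content by CellTiter-Glo luminescence.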
KAT2A inh: GCN5L2 (KAT2A) acetyltransferase inhibition; Q92830; GCN5L2 HAT assay, ThioGlo1 CoA-SH fluorescence; Potency, µM (titrated, usually from 58.9 µM), usual class: inhibitors; actives 0.21% (n = 390,000); AID 504327
Target sequence (Q92830 whole entry, looked up): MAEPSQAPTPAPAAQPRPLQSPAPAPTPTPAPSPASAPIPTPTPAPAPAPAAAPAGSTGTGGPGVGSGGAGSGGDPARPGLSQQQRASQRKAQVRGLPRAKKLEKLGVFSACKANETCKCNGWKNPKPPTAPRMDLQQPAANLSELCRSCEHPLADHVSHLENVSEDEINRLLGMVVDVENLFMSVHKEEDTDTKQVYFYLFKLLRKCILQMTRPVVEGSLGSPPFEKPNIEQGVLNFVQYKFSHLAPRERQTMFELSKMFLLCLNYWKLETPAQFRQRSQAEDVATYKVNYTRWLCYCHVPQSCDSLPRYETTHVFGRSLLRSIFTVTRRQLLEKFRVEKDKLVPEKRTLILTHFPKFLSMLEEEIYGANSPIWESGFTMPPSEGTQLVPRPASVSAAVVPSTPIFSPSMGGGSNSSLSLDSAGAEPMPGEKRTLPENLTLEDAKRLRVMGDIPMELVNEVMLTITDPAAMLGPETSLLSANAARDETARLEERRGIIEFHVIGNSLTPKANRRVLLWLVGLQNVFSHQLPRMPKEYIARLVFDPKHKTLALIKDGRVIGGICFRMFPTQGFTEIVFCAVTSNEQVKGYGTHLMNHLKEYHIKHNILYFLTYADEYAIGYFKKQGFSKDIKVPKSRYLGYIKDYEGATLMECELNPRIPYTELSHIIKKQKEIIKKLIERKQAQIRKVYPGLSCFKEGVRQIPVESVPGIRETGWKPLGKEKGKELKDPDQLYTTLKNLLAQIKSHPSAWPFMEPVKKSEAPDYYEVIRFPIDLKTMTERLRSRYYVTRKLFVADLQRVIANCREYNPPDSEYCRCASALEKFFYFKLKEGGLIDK
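GCN5L2 (20 nM) in 50mM HEPES pH 7.5, 0.1mM EDTA, 0.01% Tween-20 preincubated 15 min with compounds at room temperature. Reaction started with H3(1-25) 75uM, acetyl-CoA 70uM, ThioGlo1 50uM; CoA-thiol fluorescence (Ex340/Em540) read at 0 and 20 min.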
Numbers stand for hits; – = inactive; ? = inconclusive; · = no result given; ! = not active in a repeat; [ ] = remark or other dose. Calls come from the whole dose curve; as a rule, active = well fitted curve in the direction sought with a large enough effect; inconclusive = small, poorly fitted or top-dose-only effect, or another doubt; inactive = no such curve, though single readings can be large; an effect the other way counts as inactive or inconclusive.

SMILES	TDP1 block	PLK1 PBD inh	DT40 TDP1 no CPT	VDR inh	TDP1 cell CPT	KAT2A inh
CCCc1cc(=O)n2[nH]c(-c3ccccc3)cc2n1	–	–	?	–	–	–
O=C(C1CCN(S(=O)(=O)c2cccc3nonc23)CC1)N1CCN(c2ccc(F)cc2)CC1	–	·	11.6µM	–	20.6µM	–
COc1cccc(CN(CC(=O)NCc2ccccc2)C(=O)c2csnn2)c1	–	–	–	–	–	–
CCOC(=O)c1cc(-c2ccccc2)n(CCCC(=O)Nc2ccccc2C)c1C	–	·	23.1µM	–	?	–
O=C(Nc1ccncc1)c1cccc(S(=O)(=O)N2CCc3ccccc32)c1	–	–	6.51µM	–	5.8µM	–
CCN(CC)CCCNc1cc(-c2ccccc2)nc(C)n1	–	·	–	–	–	–
COc1ccc(Cn2cc3c(-c4ccc(F)cc4)nnc-3c3cc(OC)c(OC)cc32)cc1	–	–	4.1µM	–	4.1µM	–
CC1CCCN(C(=O)Cn2nnc(-c3ccc([N+](=O)[O-])cc3)n2)C1 (configuration not stated)	·	·	·	·	·	–
CC(=O)Nc1ccc(S(=O)(=O)Nc2cc([N+](=O)[O-])ccc2C)cc1	–	6.7µM	?	?	?	–
Cc1cccc(NC(=O)Nc2ccc(Oc3c(F)c(F)c(F)c(F)c3F)cc2)c1	–	–	–	–	–	–
Cc1cc(C)cc(N=Cc2[nH]c3ccc(Br)c(Cl)c3c2O)c1	–	–	?	–	16µM	–
CCC1(C)Cc2ccccc2-c2nc(NCCO)[nH]c(=O)c21 (configuration not stated)	–	–	?	–	?	–
O=C(Cn1nnc(-c2ccccc2NC(=O)c2ccccc2)n1)Nc1ccc2c(c1)OCCO2	–	–	–	–	?	–
O=C1CC(c2ccccc2)Sc2ccccc2N1Cc1ccccc1F (configuration not stated)	–	·	·	–	·	–
COc1cc(Cl)c(C)cc1NC(=O)C1CCCN(c2ncnc3onc(-c4ccc(F)cc4)c23)C1 (configuration not stated)	–	·	8.2µM	–	15µM	–
CC(=O)N(O)CCCCCNC(=O)CCC(=O)N(O)CCCCCNC(=O)CCC(=O)N(O)CCCCCN	–	?	12µM!	–	21µM!	–
NC(=O)[C@H]1CC2(CC(c3cccc(NC(=O)CC(c4ccccc4)c4ccccc4)c3)=NO2)CN1C(=O)c1ccccc1C(=O)c1ccccc1 (some centres not stated)	–	–	?	–	13µM	–
CN(C)c1ccc(N=Nc2ccc(S(N)(=O)=O)cc2)cc1	–	–	–	–	–	–
CC1CC(C)CN(CCCNC(=O)c2ccc3nc(N4CCCCC4)sc3c2)C1 (configuration not stated)	·	–	?	–	?	–
Cn1nnc2c(N3CCN(c4cccc(Cl)c4)CC3)ncnc21	–	·	4.11µM	–	?	–
COc1ccc(CCNCC(=O)Nc2ccc(C)c(S(=O)(=O)N(C)C)c2)cc1OC	79.4µM	–	–	–	?	–
Cc1ccc(OCCSc2nc3ncnc(N)c3[nH]2)cc1	–	9.47µM	?	?	8.2µM	–
COc1ccc(/C=C/C(=O)NC(=S)NNC(=O)c2c(-c3ccccc3)noc2C)cc1	–	–	26µM	–	?	–
C/C(=N\NC(=O)C(=O)Nc1c(C)n(C)n(-c2ccccc2)c1=O)c1ccncc1	·	–	–	–	–	–
CCCC[C@@H]1CNC(=O)C(=O)N1CCc1cccc(F)c1	·	·	–	·	?	·
SMILES	TDP1 block	PLK1 PBD inh	DT40 TDP1 no CPT	VDR inh	TDP1 cell CPT	KAT2A inh
CC1(C(=O)NCc2cccc(C(F)(F)F)c2)CCN1Cc1ccc2ccccc2c1 (configuration not stated)	·	–	?	·	?	·
Cc1ccc(/C=C2/C(=O)ON=C2c2ccccc2)o1	–	0.67µM	15µM	–	21µM	?
CCCCNC(=O)c1ccc2nc(-c3ccco3)c(-c3ccco3)nc2c1	–	21.2µM	?	79.4µM	?	–
O=C(O)c1nn2c(c1Br)NC(c1ccccc1)CC2C(F)(F)F (configuration not stated)	–	–	–	–	–	–
COc1cccc(CNC(=O)c2c(O)nc3ccccn3c2=O)c1	–	·	?	–	–	–
Nc1ccc2oc(Cc3ccc(Cl)cc3)nc2c1	–	·	?	79µM	?	–
Nc1nonc1C(=O)NCCNCc1cc(Br)ccc1OCc1ccccc1F	–	–	21µM	–	21µM	–
CC1CCN(C(=O)COC(=O)c2cc3ccccc3oc2=O)CC1	–	–	–	–	–	–
COc1ccc(CCNC(=O)C(=O)NCC(c2cccs2)S(=O)(=O)c2ccc(C)cc2)cc1 (configuration not stated)	–	·	9.2µM	–	?	–
Cc1cc(C)c2sc(N(Cc3cccnc3)C(=O)CCOc3ccccc3)nc2c1	–	·	?	–	18.4µM	–
COc1ccc(-n2nc(C(=O)NCC(=O)N3CCN(c4ccccc4)CC3)c3ccccc3c2=O)c(OC)c1	–	–	?	–	?	–
C=C1C(=O)[C@]23C[C@H]1CC[C@H]2[C@]1(C)[C@@H](OC(C)=O)CC[C@@](C)(C(=O)O)[C@H]1C[C@@H]3O	·	?	1.03µM	·	1.03µM	·
CCOC(=O)N1CCc2c(sc3c2C(=O)NC(c2ccc(N(C)C)cc2)N3)C1 (configuration not stated)	–	·	3.66µM	–	2.31µM	–
O=C(Nc1ccc(Cl)cc1)C1=Cc2cc(Cl)ccc2OC1	–	–	25.9µM	–	18.4µM	–
COc1ccccc1N(CC(=O)NCCSc1ccccc1)S(=O)(=O)c1ccccc1	·	–	18.4µM	–	?	·
CC(C(=O)NCc1ccccc1)N1CCN(c2ccc(F)cc2)CC1 (configuration not stated)	·	–	–	–	–	–
Cc1cccc(CN2C(=O)c3ccccc3Sc3ccc(C(=O)NCCc4ccccc4)cc32)c1	–	·	?	–	–	–
COc1ccc(/C=C/C(=O)NC(=S)NNC(=O)c2ccco2)cc1	–	–	21µM	–	15µM	–
COc1ccccc1C(=O)Nc1ccc(OCC(=O)N2CC(C)CC(C)C2)cc1 (configuration not stated)	–	–	?	–	?	–
CCOC(=O)C(=CNc1cc(C)nn1-c1ccc(Cl)cc1)C(=O)OCC	–	–	?	–	23µM	–
CN(C1CCCCC1)S(=O)(=O)c1ccc2c(c1)c(=O)c(C(=O)NCc1ccccc1Cl)cn2C	–	·	–	–	–	–
COC(=O)C(C(C)=O)C1=C/C(=N\S(=O)(=O)c2ccc(C)cc2)c2ccccc2C1=O (configuration not stated)	–	28µM	10µM	–	3.5µM	–
CC(C)(O)C#Cc1ccc(CN2CCCC(CO)(Cc3cccc(Cl)c3)C2)cc1 (configuration not stated)	–	?	15µM	–	15µM	–
